Measurements from PubChem BioAssay (NCATS).
Results filed as inconclusive are left out. Activity calls are given as the source filed them. Calls follow the shape of the dose curve; as a rule, active = well fitted cell-killing curve with a large enough effect; inconclusive = small, poorly fitted or top-dose-only effect, or effect the other way; inactive = no such curve, though single readings can be large or run the other way. Non-standard residues stand in square brackets, D forms with d. Residues, ends and D or L forms follow the SMILES beside them. *: point of attachment. Nva = CCC[C@H](N)C(=O)O; Cbz = O=C(OCc1ccccc1)*

What was measured:
[1] = Quantitative High-Throughput drug screen in 47 multiple myeloma cell lines against the NCATS MIPE library collection: OCIMY1_PLB cell viability assay (AID 1918979); also: nearly all actives have a fitted effect of over 35% in size;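 as to viability: 100% = DMSO-only wells and 0% = cell-free media-only wells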
In short: (§1)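 Cells were exposed to library compounds for 48 hours, after which ATP was measured by CellTiter-Glo. Signal was taken as median relative luminescence units.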

[2] = Quantitative High-Throughput drug screen in 47 multiple myeloma cell lines against the NCATS MIPE library collection: MM1S_ATCC cell viability assay (AID 1918980); also: nearly all actives have a fitted effect of over 45% in size
In short: as §1

[3] = Quantitative High-Throughput drug screen in 47 multiple myeloma cell lines against the NCATS MIPE library collection: MM1R_ATCC cell viability assay (AID 1918981); also: nearly all actives have a fitted effect of over 35% in size
In short: as §1

[4] = Quantitative High-Throughput drug screen in 47 multiple myeloma cell lines against the NCATS MIPE library collection: LP1_DSMZ cell viability assay (AID 1918982); also: nearly all actives have a fitted effect of over 35% in size
In short: as §1

[5] = Quantitative High-Throughput drug screen in 47 multiple myeloma cell lines against the NCATS MIPE library collection: KMS28PE_JCRB cell viability assay (AID 1918983); also: nearly all actives have a fitted effect of over 35% in size
In short: as §1

[6] = Quantitative High-Throughput drug screen in 47 multiple myeloma cell lines against the NCATS MIPE library collection: L363_DSMZ cell viability assay (AID 1918984); also: nearly all actives have a fitted effect of over 40% in size
In short: as §1

[7] = Quantitative High-Throughput drug screen in 47 multiple myeloma cell lines against the NCATS MIPE library collection: KMS34_JCRB cell viability assay (AID 1918985); also: nearly all actives have a fitted effect of over 40% in size
In short: as §1

[8] = Quantitative High-Throughput drug screen in 47 multiple myeloma cell lines against the NCATS MIPE library collection: OCIMY7_PLB cell viability assay (AID 1918987); settings: OCI-MY7 myeloma viability, CellTiter-Glo ATP, 48 h; viability (% of DMSO): at 45.8 µM (top of the series); also: nearly all actives have a fitted effect of over 65% in size
In short: as §1

[9] = Quantitative High-Throughput drug screen in 47 multiple myeloma cell lines against the NCATS MIPE library collection: OCIMY5_PLB cell viability assay (AID 1918988); also: nearly all actives have a fitted effect of over 65% in size
In short: as §1

[10] = Quantitative High-Throughput drug screen in 47 multiple myeloma cell lines against the NCATS MIPE library collection: U266_ATCC cell viability assay (AID 1919864); also: nearly all actives have a fitted effect of over 35% in size
In short: as §1

[11] = Quantitative High-Throughput drug screen in 47 multiple myeloma cell lines against the NCATS MIPE library collection: XG6_PLB cell viability assay (AID 1919865); also: nearly all actives have a fitted effect of over 40% in size
In short: as §1

[12] = Quantitative High-Throughput drug screen in 47 multiple myeloma cell lines against the NCATS MIPE library collection: XG1_PLB cell viability assay (AID 1919866); also: nearly all actives have a fitted effect of over 35% in size
In short: as §1

[13] = Quantitative High-Throughput drug screen in 47 multiple myeloma cell lines against the NCATS MIPE library collection: VP6_DJ cell viability assay (AID 1919867); also: nearly all actives have a fitted effect of over 40% in size
In short: as §1

[14] = Quantitative High-Throughput drug screen in 47 multiple myeloma cell lines against the NCATS MIPE library collection: UTMC2_PLB cell viability assay (AID 1919868); settings: CellTiter-Glo ATP luminescence, 48 h; viability (% of DMSO control): at 45.8 µM (top of the series); also: nearly all actives have a fitted effect of over 55% in size;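 as to viability (% of DMSO control): 100% = DMSO-only wells and 0% = media-only wells without cells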
In short: as §1

[15] = Quantitative High-Throughput drug screen in 47 multiple myeloma cell lines against the NCATS MIPE library collection: PE2_PLB cell viability assay (AID 1919869); also: nearly all actives have a fitted effect of over 35% in size
In short: as §1

[16] = Quantitative High-Throughput drug screen in 47 multiple myeloma cell lines against the NCATS MIPE library collection: PCM6_Riken cell viability assay (AID 1919870); also: nearly all actives have a fitted effect of over 30% in size
In short: as §1

[17] = Quantitative High-Throughput drug screen in 47 multiple myeloma cell lines against the NCATS MIPE library collection: RPMI8226_ATCC cell viability assay (AID 1919871); also: nearly all actives have a fitted effect of over 30% in size
In short: as §1

[18] = Quantitative High-Throughput drug screen in 47 multiple myeloma cell lines against the NCATS MIPE library collection: OPM2_DSMZ cell viability assay (AID 1919872); also: nearly all actives have a fitted effect of over 30% in size
In short: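 Viability readout: CellTiter-Glo luminescence following 5 min room-temperature incubation with reagent. Prior exposure: 48 h, 37C, humidified 5% CO2, 500 cells per well.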

[19] = Quantitative High-Throughput drug screen in 47 multiple myeloma cell lines against the NCATS MIPE library collection: OPM1_PLB cell viability assay (AID 1918989); also: nearly all actives have a fitted effect of over 40% in size
In short: as §1

[20] = Quantitative High-Throughput drug screen in 47 multiple myeloma cell lines against the NCATS MIPE library collection: SKMM1_PLB cell viability assay (AID 1919863); settings: SKMM1 myeloma viability, CellTiter-Glo ATP, 48 h; viability: stronger effect = lower value; also: nearly all actives have a fitted effect of over 35% in size
In short: as §1
Potency is read from the fitted curve at half-maximal effect.

CC(C)C[C@H](NC(=O)[C@@H](NC(=O)c1cccc(-c2ccccc2)n1)[C@@H](C)O)B(O)O
active: Potency [1] 16.6 nM | Potency [2] 13.2 nM | Potency [3] 13.2 nM | Potency [4] 29.6 nM | Potency [5] 23.5 nM | Potency [6] 26.4 nM | Potency [7] 20.9 nM | Potency [8] 14.8 nM | Potency [9] 13.2 nM | Potency [10] 14.8 nM | Potency [11] 13.2 nM | Potency [12] 18.7 nM | Potency [13] 9.3 nM | Potency [14] 166 nM | Potency [15] 11.8 nM | Potency [16] 23.5 nM | Potency [17] 52.6 nM | Potency [18] 41.8 nM

CCOc1cc2c(c(F)c1OCC)C(=N)N(CC(=O)c1cc(N3CCOCC3)c(OC)c(C(C)(C)C)c1)C2
active: Potency [1] 20900 nM | Potency [2] 14800 nM | Potency [3] 20900 nM | Potency [4] 16600 nM | Potency [5] 20900 nM | Potency [7] 23500 nM | Potency [8] 7430 nM | Potency [9] 16600 nM | Potency [19] 14800 nM | Potency [20] 20900 nM | Potency [11] 9350 nM | Potency [12] 8330 nM | Potency [13] 9350 nM | Potency [14] 7430 nM | Potency [15] 20900 nM | Potency [16] 7430 nM | Potency [17] 18700 nM | Potency [18] 18700 nM

CCN(CC)CCNC(=O)c1c(C)[nH]c(C=C2C(=O)Nc3ccc(F)cc32)c1C
active: Potency [1] 13600 nM | Potency [2] 4810 nM | Potency [3] 3030 nM | Potency [4] 30300 nM | Potency [5] 5400 nM | Potency [6] 540 nM | Potency [7] 6050 nM | Potency [8] 171 nM | Potency [9] 8550 nM | Potency [19] 1520 nM | Potency [20] 27000 nM | Potency [10] 3400 nM | Potency [11] 1710 nM | Potency [12] 3030 nM | Potency [13] 1520 nM | Potency [14] 540 nM | Potency [15] 2150 nM | Potency [16] 1520 nM | Potency [17] 10800 nM | Potency [18] 6050 nM

Oc1ccc(-c2ccc(-c3cc(Nc4cccc(CNC5CC5)c4)n[nH]3)cc2)c(O)c1
active: Potency [1] 9350 nM | Potency [2] 1660 nM | Potency [3] 2350 nM | Potency [4] 2640 nM | Potency [5] 5260 nM | Potency [6] 148 nM | Potency [7] 4180 nM | Potency [8] 4690 nM | Potency [9] 1480 nM | Potency [20] 5260 nM | Potency [10] 5260 nM | Potency [11] 418 nM | Potency [12] 526 nM | Potency [13] 743 nM | Potency [14] 1320 nM | Potency [15] 1320 nM | Potency [16] 590 nM | Potency [17] 9350 nM | Potency [18] 4690 nM

CC[C@]12C=CCN3CC[C@@]4(c5cc([C@@]6(C(=O)OC)C[C@H]7C[C@@H](C(C)(F)F)CN(Cc8c6[nH]c6ccccc86)C7)c(OC)cc5N(C)[C@H]4[C@@](O)(C(=O)OC)[C@H]1OC(C)=O)[C@@H]32
active: Potency [1] 46.9 nM | Potency [2] 148 nM | Potency [3] 469 nM | Potency [4] 20.9 nM | Potency [5] 4.7 nM | Potency [7] 5.9 nM | Potency [8] 1 nM | Potency [9] 1.9 nM | Potency [19] 16.6 nM | Potency [20] 9.3 nM | Potency [10] 1660 nM | Potency [14] 1 nM | Potency [16] 10.5 nM | Potency [17] 166 nM | Potency [18] 11.8 nM

Cc1cc(C(=O)NOCCO)c(Nc2ccc(I)cc2F)n(C)c1=O
inactive: Potency [1] | Potency [3] | Potency [4] | Potency [5] | Potency [6] | viability [20] 90.9% | Potency [16] | Potency [17]
active: Potency [2] 2960 nM

CCC[C@@H](C=O)NC(=O)[C@H](CC(C)C)NC(=O)[C@H](CC(C)C)NC(=O)OCc1ccccc1 (Cbz-Leu-Leu-[Nva]-aldehyde)
active: Potency [1] 743 nM | Potency [2] 418 nM | Potency [3] 743 nM | Potency [4] 1320 nM | Potency [5] 662 nM | Potency [7] 743 nM | Potency [8] 372 nM | Potency [9] 935 nM | Potency [19] 590 nM | Potency [20] 1870 nM | Potency [10] 372 nM | Potency [11] 264 nM | Potency [12] 372 nM | Potency [14] 1480 nM | Potency [15] 418 nM | Potency [16] 469 nM | Potency [18] 1660 nM

CCOC(=O)[C@H](CCc1ccccc1)N[C@@H](C)C(=O)N1[C@@H](C(=O)O)C[C@H]2CCC[C@@H]21
active: Potency [1] 26400 nM | Potency [2] 2640 nM | Potency [3] 16600 nM | Potency [4] 20900 nM | Potency [5] 23500 nM | Potency [6] 7430 nM | Potency [7] 26400 nM | Potency [9] 14800 nM | Potency [10] 8330 nM | Potency [11] 7430 nM | Potency [12] 7430 nM | Potency [13] 6620 nM | Potency [15] 8330 nM | Potency [16] 8330 nM | Potency [17] 20900 nM | Potency [18] 26400 nM

CN(CC(=O)N(Cc1ccc(C2CCCCC2)cc1)c1ccc(C(=O)O)c(O)c1)S(=O)(=O)c1c(F)c(F)c(F)c(F)c1F
active: Potency [1] 33200 nM | Potency [2] 7430 nM | Potency [3] 8330 nM | Potency [4] 20900 nM | Potency [5] 29600 nM | Potency [6] 9350 nM | Potency [7] 20900 nM | Potency [8] 8330 nM | Potency [9] 18700 nM | Potency [11] 4690 nM | Potency [12] 4690 nM | Potency [13] 8330 nM | viability (% of DMSO control) [14] 77% | Potency [15] 3320 nM | Potency [16] 6620 nM | Potency [18] 23500 nM
